# Measurements reported in the supplement of paper PMC8728848.
# Many of the other results were omitted from the sample, so the strongest signals are more common in it than they were.
# How the values were obtained:
# Experiment in all cases: glycan array binding signal (z-score within array); higher = stronger binding
# Conditions in all cases: glycan notation: IUPAC condensed, linker removed
# [1] = molecular target: Fuc(a1-2)Gal(b1-4)GlcNAc(b1-2)Man(a1-3)[Fuc(a1-2)Gal(b1-4)GlcNAc(b1-2)Man(a1-6)]Man(b1-4)GlcNAc(b1-4)[Fuc(a1-6)]GlcNAc
# How it was run: (§1)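 The binding signal is a Z-score computed within each array. Data were drawn from 3228 arrays in the Consortium for Functional Glycomics database, restricted to those with a known protein sequence. Scores were averaged over arrays of the same protein sequence at different concentrations or buffers, and over linkers, and negative values can be taken as non-binding.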
# [2] = molecular target: Fuc(a1-2)Gal(b1-4)[Fuc(a1-3)]GlcNAc(b1-3)GalNAc
# How it was run: as §1
# [3] = molecular target: Fuc(a1-2)Gal6S(b1-4)GlcNAc
# How it was run: as §1
# [4] = molecular target: Fuc(a1-2)[Gal(a1-3)]Gal(b1-3)GlcNAc(b1-2)Man(a1-3)[Fuc(a1-2)[Gal(a1-3)]Gal(b1-3)GlcNAc(b1-2)Man(a1-6)]Man(b1-4)GlcNAc(b1-4)[Fuc(a1-6)]GlcNAc
# How it was run: as §1
# [5] = molecular target: Fuc(a1-2)[Gal(a1-3)]Gal(b1-4)[Fuc(a1-3)]GlcNAc(b1-3)GalNAc
# How it was run: as §1
# [6] = molecular target: Fuc(a1-2)[GalNAc(a1-3)]Gal(b1-4)GlcNAc(b1-3)Gal(b1-4)GlcNAc
# How it was run: as §1
# Gal(a1-2)Gal = molecular target: Gal(a1-2)Gal
# How it was run: as §1
# Gal(b1-2)Gal = molecular target: Gal(b1-2)Gal
# How it was run: as §1
# [7] = molecular target: Gal(b1-3)GalNAc(a1-3)[Fuc(a1-2)]Gal(b1-4)Glc
# How it was run: as §1
# [8] = molecular target: Gal(b1-3)GlcNAc(b1-3)Gal(b1-4)Glc
# How it was run: as §1
# [9] = molecular target: Gal(b1-3)GlcNAc(b1-3)GalNAc
# How it was run: as §1
# [10] = molecular target: Gal(b1-3)[Fuc(a1-4)]GlcNAc(b1-2)Man(a1-3)[Gal(b1-3)[Fuc(a1-4)]GlcNAc(b1-2)Man(a1-6)]Man(b1-4)GlcNAc(b1-4)[Fuc(a1-6)]GlcNAc
# How it was run: as §1
# [11] = molecular target: Gal(b1-3)[Fuc(a1-4)]GlcNAc(b1-3)Gal(b1-3)[Fuc(a1-4)]GlcNAc
# How it was run: as §1
# Gal(b1-4)Gal = molecular target: Gal(b1-4)Gal
# How it was run: as §1
# [12] = molecular target: Gal(b1-4)GlcNAc(b1-6)Gal(b1-4)GlcNAc
# How it was run: as §1
# Gal3S(b1-4)Glc6S = molecular target: Gal3S(b1-4)Glc6S
# How it was run: as §1
# [13] = molecular target: Gal3S(b1-4)[Fuc(a1-3)]Glc6S
# How it was run: as §1
# [14] = molecular target: GalNAc(a1-3)Fuc(a1-2)Gal(b1-4)GlcNAc(b1-3)[GalNAc(a1-3)Fuc(a1-2)Gal(b1-4)GlcNAc(b1-6)]GalNAc
# How it was run: as §1
# GalNAc(b1-3)Gal = molecular target: GalNAc(b1-3)Gal
# How it was run: as §1
# [15] = molecular target: GalNAc(b1-4)GlcNAc(b1-2)Man(a1-3)[GalNAc(b1-4)GlcNAc(b1-2)Man(a1-6)]Man(b1-4)GlcNAc(b1-4)GlcNAc
# How it was run: as §1
# Glc(a1-4)Glc = molecular target: Glc(a1-4)Glc
# How it was run: as §1
# GlcA(b1-3)Gal = molecular target: GlcA(b1-3)Gal
# How it was run: as §1
# [16] = molecular target: GlcNAc(a1-4)Gal(b1-4)GlcNAc(b1-3)Gal(b1-4)GlcNAc
# How it was run: as §1
# [17] = molecular target: GlcNAc(a1-4)Gal(b1-4)GlcNAc(b1-3)Gal(b1-4)GlcNAc(b1-3)Gal(b1-4)GlcNAc
# How it was run: as §1
# [18] = molecular target: GlcNAc(a1-4)Gal(b1-4)GlcNAc(b1-3)Gal(b1-4)[Fuc(a1-3)]GlcNAc(b1-3)Gal(b1-4)[Fuc(a1-3)]GlcNAc
# How it was run: as §1
# [19] = molecular target: GlcNAc(b1-4)Gal(b1-4)GlcNAc
# How it was run: as §1
# [20] = molecular target: Kdn(a2-3)Gal(b1-4)[Fuc(a1-3)]GlcNAc
# How it was run: as §1
# [21] = molecular target: Man(a1-2)Man(a1-3)[Man(a1-2)Man(a1-6)]Man(a1-6)[Man(a1-2)Man(a1-2)Man(a1-3)]Man
# How it was run: as §1
# [22] = molecular target: Man(a1-2)Man(a1-3)[Man(a1-6)]Man(a1-6)[Man(a1-2)Man(a1-3)]Man(b1-4)GlcNAc(b1-4)GlcNAc
# How it was run: as §1
# Man(a1-3)[Man(a1-6)]Man = molecular target: Man(a1-3)[Man(a1-6)]Man
# How it was run: as §1
# Neu5Ac(a2-3)Gal = molecular target: Neu5Ac(a2-3)Gal
# How it was run: as §1
# [23] = molecular target: Neu5Ac(a2-3)Gal(b1-3)GalNAc6S
# How it was run: as §1
# [24] = molecular target: Neu5Ac(a2-3)Gal(b1-4)GlcNAc(b1-2)Man(a1-3)[GlcNAc(b1-2)Man(b1-4)GlcNAc(b1-2)Man(a1-6)]Man(b1-4)GlcNAc(b1-4)GlcNAc
# How it was run: as §1
# [25] = molecular target: Neu5Ac(a2-3)Gal6S(b1-4)GlcNAc
# How it was run: as §1
# [26] = molecular target: Neu5Ac(a2-6)Gal(b1-4)GlcNAc(b1-2)Man(a1-3)[GlcNAc(b1-2)Man(a1-6)]Man(b1-4)GlcNAc(b1-4)GlcNAc
# How it was run: as §1
# [27] = molecular target: Neu5Ac(a2-6)Gal(b1-4)GlcNAc(b1-2)Man(a1-3)[Man(a1-6)]Man(b1-4)GlcNAc(b1-4)GlcNAc
# How it was run: as §1
# [28] = molecular target: Neu5Gc(a2-3)Gal(b1-4)GlcNAc
# How it was run: as §1
# Neu5Gc(a2-6)GalNAc = molecular target: Neu5Gc(a2-6)GalNAc
# How it was run: as §1
binder,measurement,setting,value
"NanH (Corynebacterium diphtheriae), C6JSW6 (protein) MYSSNRTYSRAILGLSAVLTLSFTSLVAPVNAEEPETVVPATAELEGEVAATLPSAETGLLDAAPPKPVARGAAGDLQLPAVNEKEVFEEGRVIRAPEPDQSRCYRIPALVTAKNGDLLLAFDNRYGGGDGAKTWCRDAPYENMKRINRQNMQTDIQLYRSVDNGQSFEDFGYIAQGTADVRELSYTDPALVTDRTTGKIFAFFVRAYDYRVGQSSAGFNEGDVEAEIQKRDVQDTVVVESLDGGQTWGNMRLLSALTAKVSSISTGDTIFDGRGRFVTSGAGIQLQYGEHAGRLIVPISVDIDPKDSAKFINLAIYSDDHGQTWQAGIGTAGGAGFSGDVSKIVELSDGRLMMSSKDNDKPRWVSYSEDQGENWSTPKRKIIAPPQHPEKHNTGINVGLIRAYPNAPENSAAARVLLYSAPIDQRYSHKHTEDGRNNGWVMGSCDDGKTWSFGRQIEKNRFQYSSMTVMSDGNIGMVYESGDFSTGMNLKFAKFNMAWLGADCHSNEALGLTGDIDKEIVEAQEKAAEATKEAQEAAEKVQKLTEELAAARKENDELKNQVKGFKEAVGDLANEAEDLADKVFKLETAVTEAKEKATVAEKAASDAVTQLQKAESIAEEQKAKAESAAAEAQALREKLERLEGSILTVKENPEAEEIADLSSTAKDAADAARRAATDANGALSGQKQDEEKPAMGLMGILKVLAGIIPLVAIIATIFQTFRLPFNIPGMR",glycan array binding signal (z-score),[1],1.01
same,glycan array binding signal (z-score),[2],3.22
same,glycan array binding signal (z-score),[3],0.001
same,glycan array binding signal (z-score),[4],1.3
same,glycan array binding signal (z-score),[5],-0.377
same,glycan array binding signal (z-score),[6],0.149
same,glycan array binding signal (z-score),Gal(a1-2)Gal,-1.72
same,glycan array binding signal (z-score),Gal(b1-2)Gal,2.93
same,glycan array binding signal (z-score),[7],1.05
same,glycan array binding signal (z-score),[8],-1.28
same,glycan array binding signal (z-score),[9],-1.71
same,glycan array binding signal (z-score),[10],2.84
same,glycan array binding signal (z-score),[11],-0.787
same,glycan array binding signal (z-score),Gal(b1-4)Gal,-1.5
same,glycan array binding signal (z-score),[12],1.11
same,glycan array binding signal (z-score),Gal3S(b1-4)Glc6S,-0.269
same,glycan array binding signal (z-score),[13],-0.594
same,glycan array binding signal (z-score),[14],0.818
same,glycan array binding signal (z-score),GalNAc(b1-3)Gal,-1.91
same,glycan array binding signal (z-score),[15],3.38
same,glycan array binding signal (z-score),Glc(a1-4)Glc,-0.111
same,glycan array binding signal (z-score),GlcA(b1-3)Gal,2.74
same,glycan array binding signal (z-score),[16],3.02
same,glycan array binding signal (z-score),[17],-1.05
same,glycan array binding signal (z-score),[18],3.97
same,glycan array binding signal (z-score),[19],-0.683
same,glycan array binding signal (z-score),[20],-0.213
same,glycan array binding signal (z-score),[21],3.74
same,glycan array binding signal (z-score),[22],-0.263
same,glycan array binding signal (z-score),Man(a1-3)[Man(a1-6)]Man,-0.151
same,glycan array binding signal (z-score),Neu5Ac(a2-3)Gal,0.353
same,glycan array binding signal (z-score),[23],1.83
same,glycan array binding signal (z-score),[24],0.603
same,glycan array binding signal (z-score),[25],-1.04
same,glycan array binding signal (z-score),[26],0.122
same,glycan array binding signal (z-score),[27],-0.077
same,glycan array binding signal (z-score),[28],-0.068
same,glycan array binding signal (z-score),Neu5Gc(a2-6)GalNAc,0.15
